# Test results from PubChem BioAssay (NCI).
# The panel holds about 83,000 compounds, 20% with a hit somewhere; the sample as a whole holds those more often.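 Interpretation: 100, growth as untreated; towards 0, rising growth inhibition; 0, no net growth; 0 to -100, cell death. Compounds scoring below 10 were considered active.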 Unmarked numbers belong to inactive results. Active and inactive are the calls of the source.
# Experiments:
# Experiment in all cases: NCI-60 one-dose screen, 48 h (100 = growth as untreated, 0 = no growth, -100 = all killed)
# Conditions in all cases: 10 µM
# DU-145 prostate = system: DU-145 prostate
# K-562 leukemia = system: K-562 leukemia
# MDA-MB-231 breast = system: MDA-MB-231 breast
# RXF 393 renal = system: RXF 393 renal
# SF-268 CNS = system: SF-268 CNS
# SF-539 CNS = system: SF-539 CNS
# UACC-257 melanoma = system: UACC-257 melanoma
# M14 melanoma = system: M14 melanoma
# HCT-15 colon = system: HCT-15 colon
# HT29 colon = system: HT29 colon
# SNB-75 CNS = system: SNB-75 CNS
# SNB-19 CNS = system: SNB-19 CNS
# U251 CNS = system: U251 CNS
# PC-3 prostate = system: PC-3 prostate
# SK-MEL-5 melanoma = system: SK-MEL-5 melanoma
# UACC-62 melanoma = system: UACC-62 melanoma
# LOX IMVI melanoma = system: LOX IMVI melanoma
# SK-MEL-28 melanoma = system: SK-MEL-28 melanoma
# SF-295 CNS = system: SF-295 CNS
Structure (SMILES),growth (DU-145 prostate),growth (K-562 leukemia),growth (MDA-MB-231 breast),growth (RXF 393 renal),growth (SF-268 CNS) [%],growth (SF-539 CNS),growth (UACC-257 melanoma),growth (M14 melanoma),growth (HCT-15 colon),growth (HT29 colon),growth (SNB-75 CNS),growth (SNB-19 CNS) [%],growth (U251 CNS) [%],growth (PC-3 prostate) [%],growth (SK-MEL-5 melanoma),growth (UACC-62 melanoma),growth (LOX IMVI melanoma),growth (SK-MEL-28 melanoma) [%],growth (SF-295 CNS)
Cc1ccc(NC(=O)N2CCCCC2)cc1[N+](=O)[O-],108%,106%,95.5%,106%,81.1,92.6%,-0.113% (active),90.8%,96%,103%,90.5%,98.4,101,76.6,103%,86.7%,97%,105,
COc1ccc(N(C)c2ncnc3occ(C)c23)cc1,-40.2% (active),1.42% (active),-3.09% (active),14.4%,18,-20.4% (active),66.8%,0.316% (active),11.1%,7.69% (active),44.8%,27.2,13.9,,-44.5% (active),22.9%,17.7%,134,-8.16% (active)
COc1nc2c(c(=O)n1C)CN(c1ccccc1)C(=O)C(C)N2 (stereo not given),114%,101%,98.3%,95.2%,97.1,96.1%,93.5%,95.3%,101%,99.9%,77.4%,96.7,99,,104%,91.7%,91.6%,113,105%
COc1ccc(-c2nc(-c3nc4ccc(C)cc4[nH]3)cc3c2[nH]c2ccccc23)cc1,41.4%,17%,15.8%,27.9%,50.3,50.2%,69.6%,31.5%,29.7%,30%,,84.1,34.8,43.8,35.6%,21%,25.8%,71.7,25.5%
COc1cc(C2CC(c3ccccc3)=NN2C(C)=O)cc(OC)c1OC (stereo not given),49.3%,36.9%,75.3%,55%,46.2,28.3%,64%,29.7%,25.6%,11.4%,-17.1% (active),49,27.7,,35.3%,44.6%,41.7%,59.3,7.61% (active)
O=C(c1ccccc1)N(C(=O)c1ccccc1)N1CCCC1,113%,101%,117%,110%,98.7,99.9%,,102%,107%,102%,87.3%,107,,88.4,98.4%,85.8%,90.9%,114,104%
CCn1cc(C(=O)O)c(=O)c2cc(F)c(N3CCNCC3)cc21,106%,96.6%,100%,118%,103,,106%,117%,102%,109%,98.2%,101,101,102,99.3%,,98.7%,115,93%
O=C1NC(=O)c2c(CCCSc3nc4ccccc4c(=O)n3CCc3ccccc3)cccc21,111%,89.7%,65.8%,92.8%,91.2,65.7%,105%,98.1%,96%,90.3%,82.8%,94.8,,88.9,95.8%,90%,81.8%,105,44.9%
NS(=O)(=O)c1ccc(N2N=C(c3ccccc3)CCC2=O)cc1,182%,85.1%,112%,110%,176,102%,96.5%,,109%,98.6%,108%,94.7,104,105,105%,,108%,120,99%
COc1cc(-c2ccc[nH]2)[nH]c1/C=C1\N=C(C)C(C(=O)NC(C)C)=C1C,21.2%,1.73% (active),-9.67% (active),47.6%,44.4,18.9%,23.3%,-1.65% (active),8.9% (active),,-13.7% (active),74.5,31.4,,-88.4% (active),-33.5% (active),-62.6% (active),44,40.2%
COc1ccc(C(=O)c2cc3c(OC)c(OC)c(OC)cc3[nH]2)cc1,81.8%,7.74% (active),56.3%,72%,63.5,66.1%,87.8%,30.2%,36.1%,14.2%,51.9%,71.9,59.8,,36.9%,36.7%,56.3%,65.2,143%
COc1ccc(-c2nn(-c3cccc(Cl)c3)cc2-c2c(C#N)c(=O)n3[nH]c(-c4ccccc4)nc3c2C#N)cc1,102%,78.3%,87.1%,95.9%,101,100%,110%,109%,93.4%,96.9%,80.3%,90.9,,101,96.4%,99.3%,87.6%,115,58.8%
Cc1nn(-c2ccccc2)c2nc(Cl)c(C=O)c(-c3ccccc3)c12,101%,77.3%,96.5%,105%,90.2,,98.3%,111%,94.8%,56.7%,106%,95.6,92.8,77.4,87.1%,79.4%,86.9%,107,
CSc1nc(S(C)(=O)=O)nc2[nH]c(=O)[nH]c12,116%,108%,89.7%,110%,101,99.1%,105%,96.7%,94.9%,99.5%,97%,99.8,105,106,103%,,108%,,
Cc1ccc(C(C)C)c(O)c1NC(=O)OC(C)C,107%,114%,106%,108%,93.8,,91.7%,96.6%,92.2%,,77.5%,99.4,105,85.5,97.6%,92%,99.4%,101,101%
Cc1cc(NC(=O)c2ccc(C)c(Nc3nccc(-c4cccnc4)n3)c2)cc(-n2cnc(C)c2)c1,32.3%,-36.2% (active),18.5%,-3.26% (active),73.3,21.1%,87%,30.9%,58.6%,-18.6% (active),-14% (active),66.6,,61.4,65.7%,44.6%,2.11% (active),41.5,-13.4% (active)
OCCn1cccn1,104%,101%,103%,93.8%,100,98.3%,136%,,98.6%,104%,109%,113,101,100,99%,,96.3%,117,108%
N#Cc1cnn(C(=O)c2nn(-c3ccc(Cl)cc3)cc2O)c1N,34.9%,-17.5% (active),38.5%,39.3%,29.5,12.8%,19%,24.3%,18.1%,29.1%,32.4%,32.5,22,,14.8%,5.76% (active),8.92% (active),56.1,-25.6% (active)
